In all, about 5,500 compounds went through this assay and about 2,000 (36%) were called active. Roughly 18% stayed inconclusive and do not appear here. Rule as the data show it: active = normalized growth mostly below about 0.91 (no sharp cut-off); inconclusive = no clear call, values can overlap the other calls; inactive = mostly above about 0.92. Some of the results follow.
Assay: chemical genetic growth profiling, strain panel (AID 1159580);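 also: tested at 20 µM; growth read once vehicle control cultures reached saturation at 30 °C; 1 = growth at the plate median or of vehicle wells; lower values mean less growth of the strain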
Settings: S. cerevisiae deletion strains, growth OD

Measured: normalized growth

C=C1C(=O)[C@]23[C@H](O)[C@H]1CC[C@H]2[C@@]12CO[C@]3(O)[C@H](O)[C@@H]1C(C)(C)CC[C@@H]2O
inactive: locus YAL021C, strain ccr4, stronger effect = lower value 1.02 | locus YAL026C, strain drs2, stronger effect = lower value 0.99 | locus YAL030W, strain snc1, stronger effect = lower value 1 | locus YBL061C, strain skt5, stronger effect = lower value 0.987 | locus YBR009C, strain hhf1, stronger effect = lower value 0.948 | locus YBR023C, strain chs3, stronger effect = lower value 0.991 | locus YBR171W, strain sec66, stronger effect = lower value 0.999 | locus YBR231C, strain swc5, stronger effect = lower value 1.01 | locus YBR279W, strain paf1, stronger effect = lower value 1 | locus YCL011C, strain gbp2, stronger effect = lower value 0.983 | locus YCL016C, strain dcc1, stronger effect = lower value 0.972 | locus YCL061C, strain MRC1, stronger effect = lower value 1 | locus YCL069W, strain vba3, stronger effect = lower value 0.995 | locus YCR088W, strain abp1, stronger effect = lower value 1 | locus YDL005C, strain med2, stronger effect = lower value 1.01 | locus YDL040C, strain nat1, stronger effect = lower value 0.993 | locus YDR001C, strain nth1, stronger effect = lower value 1 | locus YDR069C, strain doa4, stronger effect = lower value 1.04 | locus YDR137W, strain rgp1, stronger effect = lower value 0.99 | locus YDR159W, strain sac3, stronger effect = lower value 1 | locus YDR195W, strain ref2 1.03 | locus YDR297W, strain sur2, stronger effect = lower value 1 | locus YDR334W, strain swr1, stronger effect = lower value 0.994 | locus YDR335W, strain msn5, stronger effect = lower value 1 | locus YDR392W, strain spt3, stronger effect = lower value 0.883 | locus YEL003W, strain gim4, stronger effect = lower value 0.992 | locus YEL037C, strain rad23, stronger effect = lower value 1 | locus YEL061C, strain CIN8 (second series), stronger effect = lower value 1 | locus YER015W, strain faa2, stronger effect = lower value 0.982 | locus YER016W, strain bim1, stronger effect = lower value 1.01 | locus YER111C, strain swi4, stronger effect = lower value 0.999 | locus YER155C, strain BEM2 (second series), stronger effect = lower value 0.984 | locus YFR010W, strain ubp6, stronger effect = lower value 0.995 | locus YGL167C, strain pmr1, stronger effect = lower value 0.995 | locus YGL173C, strain kem1, stronger effect = lower value 1 | locus YGL227W, strain vid30, stronger effect = lower value 1 | locus YGL240W, strain doc1, stronger effect = lower value 1.02 | locus YGL253W, strain hxk2, stronger effect = lower value 1.02 | locus YHR013C, strain ard1, stronger effect = lower value 1.03 | locus YHR027C, strain rpn1, stronger effect = lower value 0.986 | locus YHR030C, strain SLT2, stronger effect = lower value 1.01 | locus YHR079C, strain IRE1, stronger effect = lower value 0.992 | locus YHR142W, strain chs7, stronger effect = lower value 1.01 | locus YJL092W, strain hpr5, stronger effect = lower value 1.02 | locus YJL095W, strain BCK1 (second series), stronger effect = lower value 0.99 | locus YJL095W, strain BCK1, stronger effect = lower value 0.974 | locus YJL115W, strain asf1, stronger effect = lower value 0.988 | locus YJL129C, strain trk1, stronger effect = lower value 1.03 | locus YJL154C, strain vps35, stronger effect = lower value 1.01 | locus YJL164C, strain tpk1, stronger effect = lower value 0.972 | locus YJL166W, strain qcr8, stronger effect = lower value 1.02 | locus YJL187C, strain SWE1, stronger effect = lower value 1.02 | locus YJR066W, strain TOR1, stronger effect = lower value 0.962 | locus YKL160W, strain elf1, stronger effect = lower value 1.04 | locus YKR026C, strain gcn3, stronger effect = lower value 0.994 | locus YKR091W, strain srl3, stronger effect = lower value 0.995 | locus YLL001W, strain dnm1, stronger effect = lower value 1 | locus YLL026W, stronger effect = lower value 0.992 | locus YLL041C, strain sdh2, stronger effect = lower value 0.991 | locus YLR027C, strain aat2, stronger effect = lower value 1 | locus YLR113W, strain HOG1, stronger effect = lower value 0.94 | locus YLR221C, strain rsa3, stronger effect = lower value 0.975 | locus YLR258W, strain gsy2, stronger effect = lower value 0.994 | locus YLR262C, strain YPT6 (second series), stronger effect = lower value 1.01 | locus YLR320W, strain mms22, stronger effect = lower value 1.01 | locus YLR342W, strain FKS1, stronger effect = lower value 1.01 | locus YLR357W, strain rsc2, stronger effect = lower value 0.999 | locus YLR370C, strain arc18, stronger effect = lower value 0.973 | locus YLR384C, strain iki3, stronger effect = lower value 0.993 | locus YML120C, strain ndi1, stronger effect = lower value 0.982 | locus YMR058W, strain fet3, stronger effect = lower value 1 | locus YMR125W, strain sto1, stronger effect = lower value 1.02 | locus YMR129W, stronger effect = lower value 0.997 | locus YMR205C, strain PFK2, stronger effect = lower value 1.02 | locus YMR231W, strain pep5, stronger effect = lower value 0.994 | locus YNL071W, strain lat1, stronger effect = lower value 1.01 | locus YNL183C, strain NPR1, stronger effect = lower value 0.95 | locus YNL209W, strain ssb2, stronger effect = lower value 0.993 | locus YNL248C, strain rpa49, stronger effect = lower value 1.06 | locus YNL322C, strain KRE1 (second series), stronger effect = lower value 0.994 | locus YNR049C, strain mso1, stronger effect = lower value 0.99 | locus YOR001W, strain rrp6, stronger effect = lower value 0.964 | locus YOR070C, strain gyp1, stronger effect = lower value 0.992 | locus YOR080W, strain dia2, stronger effect = lower value 0.998 | locus YOR083W, strain WHI5, stronger effect = lower value 1.02 | locus YOR106W, strain vam3, stronger effect = lower value 1.02 | locus YOR231W, strain MKK1, stronger effect = lower value 1.02 | locus YOR265W, strain rbl2, stronger effect = lower value 0.984 | locus YOR270C, strain vph1, stronger effect = lower value 1.04 | locus YOR290C, strain snf2, stronger effect = lower value 0.996 | locus YPL051W, strain arl3, stronger effect = lower value 1.04 | locus YPL078C, strain atp4, stronger effect = lower value 1.04 | locus YPL106C, strain sse1, stronger effect = lower value 0.981 | locus YPL240C, strain hsp82, stronger effect = lower value 0.975 | locus YPL256C, strain CLN2, stronger effect = lower value 0.984
